Source: PubChem
Vaccinia mCherry = inhibitors of vaccinia virus infection (mCherry reporter signal) | Potency, µM (top dose mostly 36.5 µM), for the others: top-dose activity change, negative = inhibition, usual class: inhibitors | hit rate 0.63% among 310,000 | Vaccinia virus mCherry reporter infection, fluorescence; calls by dose curve; tested in A549 cells; note: potency is the fitted concentration of half-maximal effect; nearly all actives have a fitted effect of over 35% in size
LASV entry inh = inhibitors of Lassa virus binding or cell entry; Lassa virus pseudotype entry inhibition, cell reporter; Potency, µM (highest dose often 37.9 µM), for inactives: at the top dose activity change, negative = inhibition, usual class: inhibitors; hit rate 1.2% among 300,000; calls by dose curve; tested in HEK293 cells; note: potency is the fitted concentration of half-maximal effect; nearly all actives have a fitted effect of over 50% in size
HCMV inh = human cytomegalovirus inhibition; activity change, negative = inhibition, % at 57.5 µM; HFF cells, HCMV-luciferase reporter, 72 h; hits give low values; hit rate 4.5% among 410,000; AID 1259415; in the data active = activity change below about -60%; inconclusive = no clear call, values can overlap the other calls; inactive = above about -39%
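After 16 h attachment at 37C, HFF cells received test compound and HCMV-luciferase (1 PFU/cell); reporter luminescence read 72 h later, data normalized against buffer-only and known inhibitor Salinomycin.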
Vaccinia Venus = inhibitors of vaccinia virus (Venus reporter) | hit rate 0.46% among 330,000 | Vaccinia virus Venus reporter expression, fluorescence | Potency, µM (titrated, usually from 36.5 µM), inactives show at the highest dose activity change, negative = inhibition, actives largely listed as inhibitors | AID 720580; calls by dose curve; tested in A549 cells; note: potency is the fitted concentration of half-maximal effect; nearly all actives have a fitted effect of over 30% in size
FMDV inh = blocks foot and mouth disease virus; FMDV antiviral cell-based qHTS; Potency, µM (titrated, usually from 57.9 µM), without a hit: top-dose activity change, negative = inhibition, hits mostly inhibitors; hit rate 1.2% among 410,000; AID 1159524; calls by dose curve; tested in HEK293T cells; note: read-out not given here; potency is the fitted concentration of half-maximal effect; nearly all actives have a fitted effect of over 45% in size
MARV entry inh = inhibitors of Marburg virus binding or cell entry; hit rate 1.8% among 300,000; Marburg virus pseudotyped entry inhibition, cell reporter; AID 540276; Potency, µM (titrated, usually from 37.8 µM), without a hit: at the top dose activity change, negative = inhibition, actives largely listed as inhibitors; calls by dose curve; tested in HEK293 cells; note: potency is the fitted concentration of half-maximal effect
* marks the source's active call; other numbers are inactive results; i = inactive; ? = inconclusive; · = not tested or not shown; + = active, no number; [ ] = remark or other dose. Compounds with a hit are over-represented: about 6.5% of the library has one in this group of screens. % is set by controls: 0 for no effect and ±100 for the full control effect.

SMILES | Vaccinia mCherry | LASV entry inh | HCMV inh | Vaccinia Venus | FMDV inh | MARV entry inh
CO/S(=N\S(=O)(=O)c1ccc(Cl)cc1)c1ccc([N+](=O)[O-])cc1 (centres undefined) | · | ? | · | · | · | 20.5%
Clc1cnc(N/N=C/c2cccs2)c(Cl)c1 | -10.3%[1.46 µM] | ? | 51.8 | ? | 17.4% | ?
COc1ccc(OC)c(CN2CCCC(c3nc(C)ncc3-c3ccc(F)cc3)C2)c1 (centres undefined) | -10.6% | · | · | -7.8% | -26.8% | ·
Cc1ccc(C(=O)Nc2sc3c(c2C(=O)O)CCCC3)o1 | · | · | -61.8* | · | 21.9% | ·
CCOc1ccccc1CNC(=O)c1ccc(NC(=O)N2CCSc3ncccc32)cc1 | -14.2% | -24.3%[46.1 µM] | + | -16.0% | ? | ·
CCN1C(=O)[C@@H]2[C@H]3[C@H](O)[C@H](O)CC(=NOC[C@@H](C)[C@H](OCc4ccccc4)C(C)C)[C@@H]3CC[C@H]2C1=O | · | 13.1%[14.3 µM] | · | · | · | 1.2%[14.2 µM]
Cc1ccc(NC(=O)CSCC(=O)N2CCN(Cc3ccc4c(c3)OCO4)CC2)cc1 | i | -14.3% | -9.9 | -17.3% | -20.2% | -16.7%
CCC(=N[C@H](CC)CO)C1=C(O)CC(C)(C)CC1=O | · | · | · | · | · | 7.1%
CC(=O)c1c(C)n(-c2ccc(Cl)cc2)c2ccc(O)cc12 | ? | -3.4%[46.1 µM] | -13.0 | -1.6% | -6.7% | 3.7%[46.1 µM]
Cn1c(=O)c(=O)n(C)c2cc(N3CCCCC3)c(NS(=O)(=O)c3ccc([N+](=O)[O-])cc3)cc21 | -18.9%[7.34 µM] | · | + | -15.0%[7.34 µM] | 5.1% | ·
CN(C)CCNC(=O)/C(=C/c1ccc(-c2ccc(Cl)cc2Cl)o1)NC(=O)c1ccccc1 | ? | ? | ? | 11.2µM* | ? | 6.31µM*
CCCCN(CCCC)CCNC(=O)c1cc(=O)[nH]c2ccc(S(=O)(=O)N3CCCCCC3)cc12 | -9.0% | 14.2%[46.1 µM] | ? | -7.2% | -13.1% | ·
Cc1c(Cl)c([N+](=O)[O-])nn1Cc1ccc(C(=O)N/N=C\c2cccc(Br)c2)o1 | · | -27.3% | 52.3 | 28.2µM* | -15.7% | ?
O=C(CCc1nc(-c2ccc(F)cc2)no1)Nc1cccc(C(=O)NC2CC2)c1 | · | · | 34.1 | · | 39.8µM* | ·
Cc1ccc(OCCNC(=O)c2ccc(COc3ccccc3)o2)cc1 | -5.2% | ? | -21.0 | -12.5% | -4.7% | -3.9%
Cc1ccc(Nc2cc(C)nc(-n3nc(C)cc3C)n2)cc1 | -10.0%[7.34 µM] | ? | -91.8* | -7.0%[7.34 µM] | 9.0% | ·
Cc1nc(N2CCC(C)CC2)c2c(C)c(C(=O)Nc3cccc(C(F)(F)F)c3)sc2n1 | i | -10.7% | 10.7 | -23.1% | ? | ?
CC(C)(C)N1C(=O)c2ccccc2NC(=O)C1C(=O)NCCOc1ccccc1 (centres undefined) | 7.0% | · | 52.6 | -12.5% | -5.4% | ·
Nc1c(-c2ccccc2)c(CSc2nc3ccccc3[nH]2)nn1-c1cccc(Cl)c1 | ? | ? | -94.7* | ? | ? | ?
O=C(Nc1ccc2nc3n(c(=O)c2c1)CCCC3)c1ccccc1F | · | · | -0.1 | · | 48.2% | ·
CCc1nnc(NC(=O)C2CC(=O)N(CCc3ccccc3)C2)s1 (centres undefined) | · | 10.7% | 114.4 | · | 13.5% | -3.8%
CN1CC=C2C(C#N)=C(N)C(C#N)(C#N)[C@H](c3ccncc3)[C@H]2C1 | · | · | · | · | · | -2.5%
CCCC(=O)NC(c1ccco1)c1cc(Cl)c2cccnc2c1O (centres undefined) | ? | ? | -98.1* | ? | -4.2% | ?
CC[C@@H](C)[C@H]1O[C@]2(CC[C@H]1C)C[C@@H]1C[C@@H](CC=C(C)[C@@H](O[C@H]3C[C@H](OC)[C@@H](O[C@H]4C[C@H](OC)[C@@H](O)[C@H](C)O4)[C@H](C)O3)[C@@H](C)C=CC=C3CO[C@@H]4[C@H](O)C(C)=C[C@@H](C(=O)O1)[C@]34O)O2 | · | 2.59µM* | · | · | · | 10.3µM*
O=c1[nH][nH]c(C(F)(F)F)c1C=NCc1cccs1 | · | · | -65.2* | · | -25.9% | ·
SMILES | Vaccinia mCherry | LASV entry inh | HCMV inh | Vaccinia Venus | FMDV inh | MARV entry inh
CC1Sc2ccc(C(=O)Nc3ncccc3O)cc2NC1=O (centres undefined) | -27.0% | ? | 37.7 | -13.0% | -7.2% | 10µM*
CN(C)CC(C)(O)c1ccc2c(c1)CN(Cc1cn(C)c3ccccc13)CCO2 (centres undefined) | -12.0% | · | · | 12.2% | -11.5% | ·
CC/C(=N\N1CCCCCC1)c1c(O)n(-c2ccc(C)cc2)c(=O)[nH]c1=O | i | 0.398µM* | -19.2 | -17.6% | 0.0% | 11.2%
O=C1c2ccccc2C(=O)c2c(NCCc3ccc(O)cc3)ccc(NCCc3ccc(O)cc3)c21 | · | 5.17µM* | · | · | · | 20.6µM*
COc1cc2cc(-c3ccc(O)cc3O)nc(C)c2cc1OC | -20.2% | ? | -96.8* | 0.6% | -16.7% | ?
c1cc2c(cc1C1=NNC(=NC3CC3)SC1)OCCO2 | · | 0.291µM* | -90.0* | · | ? | 0.326µM*
Fc1cccc(Cc2c(-c3ccco3)nc3ccc(Br)cn23)c1 | 5.5% | · | 56.6 | 2.1% | 35.5µM* | ·
O=C(CCNS(=O)(=O)c1c(Cl)cccc1Cl)N1CCCC1 | · | · | 6.3 | · | -2.2% | ·
CCc1cccc(C)c1NC(=O)CCn1c(=O)c2cccn2c2ccccc21 | -0.4% | ? | ? | -8.8% | -13.6% | ·
CC(C)N1C(=O)C[C@H](S(=O)(=O)c2ccccc2)[C@H]1c1ccccc1 | · | · | 31.6 | · | · | ·
COc1ccccc1C1NC(c2ccc3c(c2)OCO3)=CC(c2cc(Cl)ccc2O)N1 (centres undefined) | -22.6% | · | · | -10.2% | · | ·
COc1cccc2sc(Nc3nnc(-c4ccccc4Cl)o3)nc12 | ? | ? | -60.2* | -28.8% | 11.1% | ?
COc1ccc2c(c1)C(C)=CC(C)(C)N2S(=O)(=O)c1ccc(NC(C)=O)cc1 | -15.3% | ? | -89.7* | ? | -27.3% | 1.12µM*
COc1ccc(C(CNC(=O)c2cccc(S(=O)(=O)Nc3ccccc3OC)c2)N2CCCCC2)cc1 (centres undefined) | -7.8% | ? | -99.2* | -17.5% | -18.7% | ?
O=C(Nc1ccc(-c2csc(Nc3ccc(Cl)cc3)n2)cc1)c1cccc(C(F)(F)F)c1 | ? | · | ? | ? | 20µM* | 0.5%
CCn1c(=O)c(=O)[nH]c2cc(C(=O)NC3CC3)ccc21 | -7.7% | 11.1% | -2.6 | -1.3% | -16.5% | 1.0%
C=CC[C@@H]1C=CC(O/N=C(\C)CCC(=O)OC[C@H]2O[C@H](C#Cc3ccccc3)C=C[C@@H]2Oc2ccc(C)cc2)[C@@H](CO)O1 (some centres undefined) | · | · | · | · | · | 29.4%[14.2 µM]
CCCCCN(C(=O)CCC(=O)OCCOc1ccc(OCC)cc1)c1c(N)n(CCCC)c(=O)[nH]c1=O | -25.0% | -18.5% | -14.2 | -9.2% | 23.1% | ?
COc1ccc(C(=O)NCC2Cc3c(F)ccc(-c4nc(C)cnc4C)c3O2)cc1F (centres undefined) | -6.1% | · | · | 2.2% | -5.2% | ·
O=C(CCl)N=c1sccn1Cc1cccc2ccccc12 | · | · | -100.0* | · | ? | ·
COCCNCC(=O)Nc1ccc(C)c(S(=O)(=O)N2CCCCC2)c1 | -5.6% | 2.3% | -5.4 | -9.3% | 1.8% | 0.0%[14.2 µM]
Oc1ccc(Br)cc1/C=N/Nc1ncc(-c2ccccc2)cn1 | i | -25.2% | -32.5 | 7.0% | -13.8% | -33.5%
COc1cc(C(=O)N2CCN(c3ccccn3)CC2)cc(OC)c1OC | ? | -11.8%[46.1 µM] | -19.5 | -13.6% | 3.2% | 14.4%[46.1 µM]
CC(=O)Nc1sc2c(c1-c1nc3ccccc3s1)CCN(C(C)C)C2 | 12.6µM* | · | · | 10µM* | -10.2% | ·
